Results on 35 compounds are retold here after PubChem BioAssay.

The target in this test is Epidermal growth factor receptor (Homo sapiens) (UniProt P00533). The test is described as follows: EGFR binders on small-molecule microarrays, primary screen, biochemical, small-molecule microarray, 635 nm fluorescence (AID 1104).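 Further: score merges 667 nm emission intensity with spot signal to noise over triplicate slides.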 The following applies: EGFR binding, higher = more signal.
Epidermal growth factor receptor (Homo sapiens), sequence (P00533 whole entry, looked up): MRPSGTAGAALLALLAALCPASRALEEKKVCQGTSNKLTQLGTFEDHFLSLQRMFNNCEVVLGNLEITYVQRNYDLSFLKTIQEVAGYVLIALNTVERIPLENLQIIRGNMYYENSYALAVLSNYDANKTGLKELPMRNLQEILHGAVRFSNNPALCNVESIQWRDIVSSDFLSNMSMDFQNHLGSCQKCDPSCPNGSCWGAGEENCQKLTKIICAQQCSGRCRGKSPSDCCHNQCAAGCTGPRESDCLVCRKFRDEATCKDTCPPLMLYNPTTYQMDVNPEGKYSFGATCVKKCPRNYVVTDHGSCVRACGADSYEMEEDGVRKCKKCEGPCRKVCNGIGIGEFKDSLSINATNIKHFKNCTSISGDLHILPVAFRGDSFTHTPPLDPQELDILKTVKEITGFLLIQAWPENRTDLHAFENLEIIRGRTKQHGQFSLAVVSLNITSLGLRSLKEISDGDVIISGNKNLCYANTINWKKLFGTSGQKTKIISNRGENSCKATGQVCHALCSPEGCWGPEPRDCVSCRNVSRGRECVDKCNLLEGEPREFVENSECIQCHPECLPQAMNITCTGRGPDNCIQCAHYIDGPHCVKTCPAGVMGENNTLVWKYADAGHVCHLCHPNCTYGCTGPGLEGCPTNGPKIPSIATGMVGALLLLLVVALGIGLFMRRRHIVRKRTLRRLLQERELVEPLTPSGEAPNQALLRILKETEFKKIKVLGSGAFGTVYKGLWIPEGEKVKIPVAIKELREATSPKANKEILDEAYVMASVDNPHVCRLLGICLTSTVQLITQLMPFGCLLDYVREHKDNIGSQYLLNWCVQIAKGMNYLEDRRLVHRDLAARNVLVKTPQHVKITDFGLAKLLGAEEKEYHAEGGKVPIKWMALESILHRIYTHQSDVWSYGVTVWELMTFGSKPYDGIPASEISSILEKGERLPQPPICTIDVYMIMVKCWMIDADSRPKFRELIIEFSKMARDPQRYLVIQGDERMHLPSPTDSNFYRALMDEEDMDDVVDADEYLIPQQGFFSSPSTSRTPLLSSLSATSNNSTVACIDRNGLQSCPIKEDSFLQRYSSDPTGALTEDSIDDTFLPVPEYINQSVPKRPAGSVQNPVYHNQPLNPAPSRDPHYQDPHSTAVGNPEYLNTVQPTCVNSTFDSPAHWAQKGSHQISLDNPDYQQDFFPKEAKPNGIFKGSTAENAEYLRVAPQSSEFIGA
`C=C(CCCC)C(=O)CC[C@@H](OC(=O)c1ccccc1-c1ccccc1C(=O)O)c1ccc(CO)o1` displayed a composite z-score of -0.183.
Compound `O=C1c2ccccc2[C@](Cc2ccccc2I)(C(=O)O)[C@H](c2ccc(CO)cc2)N1Cc1ccccc1C(F)(F)F` came in with a composite z-score of -0.709.
`O[C@@H](Cc1ccccc1)[C@@H](/C=C/c1ccccc1)NCc1ccccc1Br` registered a composite z-score of -1.37.
In the case of `O=C(NCc1ccccc1)[C@@H]1c2ccccc2C(=O)N(Cc2cc(F)cc(C(F)(F)F)c2)[C@H]1c1ccc(CO)cc1` it was -0.0881.
Consider `CCCCN1CC=CC23O[C@@H]4/C=C\CCCOC(=O)C4[C@H]2C(=O)N(C(C)CO)[C@@H]3C1=O` (stereo not given in full), for which the composite z-score is -0.154.
The same measure for `CC(C)C(CO)N1C(=O)[C@@H]2[C@H]3C(=O)OCC=C[C@H]3OC23C=CCN(c2ccc4ccccc4c2)C(=O)[C@@H]13` (stereo not given in full): -1.04; for `C=C(/C(=C/C[C@@H](OC(=O)c1ccncc1)c1ccc(CO)o1)c1cc(C(=O)OC)ccc1OC)C(C)C`: 0.439.
In turn, `C=CC[C@@]1(C(=O)OC)N=C(c2ccc(OCCCO)cc2)O[C@@H]1c1ccccc1CN=[N+]=[N-]` registered a composite z-score of -0.328.
On to `[N-]=[N+]=Nc1ccccc1[C@H]1OC(c2ccc(OCCCO)cc2)=N[C@@]1(CCS(=O)(=O)c1ccccc1)C(=O)N1CCOCC1`, for which the composite z-score was 0.211.
In the case of `C=CCN1C(=O)[C@@]2(O[C@@H](CCO)[C@H]([Si](C)(C)c3ccc(OC)cc3)[C@H]2C)c2cc(N3C(=O)COc4ccccc43)ccc21` it was -0.289.
Take `CCCC[C@H]1OB(O)C[C@H]2C1=C(COc1ccccc1)C[C@H]1C(=O)N(Cc3ccccc3)C(=O)[C@H]12`: the composite z-score is -0.248.
In turn, `C#C[C@H](O[Si](C#CCCCCCC)(C(C)C)C(C)C)c1ccccc1` gave a composite z-score of -0.33.
`C=CCNC(=O)[C@H]1[C@@H]2C(=O)O[C@@H](c3ccccc3)[C@@H](c3ccccc3)N2[C@@H](c2ccc(O)cc2)[C@]12C(=O)Nc1ccc(C#Cc3ccc(OC)cc3)cc12` yielded a composite z-score of 0.728.
In the case of `[N-]=[N+]=NCc1ccccc1C[C@@]1(C(=O)NCc2ccccc2)N=C(c2ccc(OCCCO)cc2)O[C@@H]1c1ccccc1CN=[N+]=[N-]`, the composite z-score is -0.286.
Turning to `C[N+](C)(C)CCCC[C@@H]1NC(=O)[C@H]2C[C@@H](C(=O)O)[C@@H](c3cccc(OCCO)c3)N2C1=O`, the composite z-score came out at 1.17.
`C=CCN1Cc2ccccc2C[C@@]2(COC(c3ccc(OCCCO)cc3)=N2)C1=O` yielded a composite z-score of 0.437.
The same measure for `[N-]=[N+]=NCc1ccccc1C[C@]1(C(N)=O)N=C(c2ccc(OCCCO)cc2)O[C@H]1c1ccccc1N=[N+]=[N-]`: -0.236.
For `CC(C)N1C(=O)c2ccccc2[C@](C)(C(=O)NCCCN(C)C)[C@@H]1c1ccc(CO)cc1`, the composite z-score is -0.968.
`COCCOC(=O)N1C(=O)[C@@]2(c3ccccc31)[C@H](C(=O)N1CCCCCCC1)[C@H]1C(=O)O[C@H](c3ccccc3)[C@H](c3ccccc3)N1[C@@H]2c1ccccc1OCCO` came in with a composite z-score of 1.
The same measure for `C=C(COC)C(=O)CC[C@@H](OC(=O)c1ccccc1-c1ccccc1C(=O)O)c1ccc(CO)o1`: 0.109.
The same measure for `COCCn1c(C(=O)N2CCCC2)cc2c1C[C@H]1CN(C(=O)c3ccccc3)[C@@](Cc3ccc(OC)cc3)(C(=O)OC)[C@@H]21`: -0.224; for `COc1ccc([Si](C)(C)[C@H]2[C@H](CC(=O)N3CCC[C@H]3CO)O[C@@]3(C(=O)N(c4ccccc4)c4ccccc43)[C@@H]2C)cc1`: 0.138.
Regarding `C=CCC(OC(C)=O)[C@@H]1[C@@H](N(Cc2cc3ccccc3o2)C(=O)c2ccc(-c3ccccc3)cc2)c2cc(OCCCO)ccc2N1C(=O)Cc1ccc2ccccc2c1` (stereo not given in full), the composite z-score was -0.227.
As for `C/C=C/[C@H](CCn1cc([C@H](O)c2ccccc2)nn1)[Si](C)(C)c1ccc(OC)cc1`, the composite z-score is -1.52.
Compound `CCCC[C@@H]1C[C@H]1[C@@H](NC(=O)c1ccccc1)c1ccccc1` had a composite z-score of -0.151.
The same measure for `O=C1OCCC=C[C@H]2OC34C=CCN(c5ccc6ccccc6c5)C(=O)[C@H]3N(CCCCCCO)C(=O)[C@@H]4C12` (stereo not given in full): -1.07.
Compound `COc1ccc([Si](C)(C)[C@H]2[C@H](CC(=O)N(CCO)Cc3ccccc3)O[C@@]3(C(=O)N(Cc4cccc(N5C(=O)c6cccc7cccc5c67)c4)c4ccccc43)[C@@H]2C)cc1` came in with a composite z-score of 0.148.
Regarding `C=CCC(OC(C)=O)[C@@H]1[C@@H](N(Cc2cc3ccccc3o2)C(=O)c2cccc3ccccc23)c2cc(OCCCO)ccc2N1C(=O)Cc1ccc(OC)cc1` (stereo not given in full), the composite z-score turned out to be 0.24.
The same measure for `COC(=O)[C@@]1(Cc2ccc(OC)cc2)[C@H]2c3cc(C(=O)N4CCCC4)n(CCc4ccccn4)c3C[C@H]2CN1C(=O)c1ccccc1`: -0.664; for `C=CCN1C(=O)[C@]2(Cc3ccccc31)N=C(c1ccc(OCCCO)cc1)O[C@@H]2c1ccccc1`: -0.0128.
Take `CCCC[C@H]1OB(O)C[C@H]2C1=C(C)Cn1c(=O)n(-c3ccccc3)c(=O)n12`: the composite z-score was determined as 0.512.
Turning to `CCN(CC)c1ccc(N2CC=CC34O[C@@H]5C=CCOC(=O)[C@@H]5[C@H]3C(=O)N(CCCCCO)[C@@H]4C2=O)cc1` (stereo not given in full), the composite z-score was -1.53.
The same measure for `C#C[C@H]1Oc2ccccc2S(=O)(=O)N2CCC[C@@H]12`: 0.354; for `O=C1C[C@@](C(=O)O)(c2ccc([N+](=O)[O-])cc2)[C@@H](c2ccc(CO)cc2I)N1CC12CC3CC(CC(C3)C1)C2`: 0.12; for `CCOC(=O)N1C(c2ccc(OCCCO)cc2)=NC(C(=O)OC)N1C(=O)OCC` (stereo not given): 0.431.
